# Hits are enriched below; roughly 2.1% of the tested compounds scored in any of these assays.
# Rpn11 inh: blocks the human proteasome subunit Rpn11; O00487; human 26S proteasome, Ub4-pepOG fluorescence polarization; 20S core pre-blocked with epoxomicin; inhibition, % at 20 µM; actives 0.59% (n = 360,000);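 active = inhibition at 20 µM, scaled to each plate's controls, above about 33%, limit read from the data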
# HNF4A DNA FP: change in binding of human HNF4 alpha to DNA; actives 0.3% (n = 360,000); P41235; AID 1224865; HNF4a-FITC DNA binding, fluorescence polarization, 1 h; activity change, % at 10 µM; in the data active = activity change above about 30%, passing the limit was not always enough
# Myeloid diff 2: compounds promoting myeloid differentiation | actives 1% (n = 360,000) | calls only at 10 µM | AID 624256 | ER-HoxA9 myeloid progenitors, lysozyme-GFP differentiation, flow cytometry;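 active = normalized GFP-positive differentiation at or above the plate's own cutoff, the solvent-only control mean plus 3 SD; inconclusive = no clear call, values can overlap the other calls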;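 also: cells exposed to compound for four days before flow analysis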
# TPT1 inh: inhibitors of Candida albicans tRNA 2'-phosphotransferase TPT1 | recombinant caTPT1, FP RNA substrate dephosphorylation | inhibition, % at 5 µM | actives 0.81% (n = 300,000) | AID 1962;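 active = inhibition above the mean of all tested compounds plus 3 SD, set per screening campaign, cut at about 24% in these data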;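 also: plate controls were DMSO alone for no effect and ferristatin control at 100 nM for full effect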
# Rpn11 confirm: Rpn11 inhibition confirmation, single concentration | shares compounds with Rpn11 inh | purified human 26S proteasome, Ub4-pepOG fluorescence polarization; proteasome pretreated with epoxomicin | inhibition, % at 20 µM | actives 29% (n = 1,900)
# MMP-2 inh: counter-screen for RPN11 inhibitors: inhibition of human MMP-2 | shares compounds with Rpn11 inh | recombinant MMP-2, FRET peptide cleavage fluorescence | inhibition, % at 20 µM | actives 4% (n = 1,900) | AID 602330;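 also: human MMP-2 activated beforehand with APMA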
# Thrombin inh: counter-screen for RPN11 inhibitors: inhibition of bovine thrombin | actives 13% (n = 1,900) | inhibition, % at 20 µM | bovine thrombin cleavage of Ub4-pepOG, fluorescence polarization | shares compounds with Rpn11 inh | AID 602333;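 active = mean inhibition at least 40% at 20 µM, or signal 3 deviations below plate average, so some actives read negative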;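 also: plate controls were thrombin with DMSO for no effect and buffer wells lacking thrombin for full effect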
# Target sequence (P00735 whole entry, looked up): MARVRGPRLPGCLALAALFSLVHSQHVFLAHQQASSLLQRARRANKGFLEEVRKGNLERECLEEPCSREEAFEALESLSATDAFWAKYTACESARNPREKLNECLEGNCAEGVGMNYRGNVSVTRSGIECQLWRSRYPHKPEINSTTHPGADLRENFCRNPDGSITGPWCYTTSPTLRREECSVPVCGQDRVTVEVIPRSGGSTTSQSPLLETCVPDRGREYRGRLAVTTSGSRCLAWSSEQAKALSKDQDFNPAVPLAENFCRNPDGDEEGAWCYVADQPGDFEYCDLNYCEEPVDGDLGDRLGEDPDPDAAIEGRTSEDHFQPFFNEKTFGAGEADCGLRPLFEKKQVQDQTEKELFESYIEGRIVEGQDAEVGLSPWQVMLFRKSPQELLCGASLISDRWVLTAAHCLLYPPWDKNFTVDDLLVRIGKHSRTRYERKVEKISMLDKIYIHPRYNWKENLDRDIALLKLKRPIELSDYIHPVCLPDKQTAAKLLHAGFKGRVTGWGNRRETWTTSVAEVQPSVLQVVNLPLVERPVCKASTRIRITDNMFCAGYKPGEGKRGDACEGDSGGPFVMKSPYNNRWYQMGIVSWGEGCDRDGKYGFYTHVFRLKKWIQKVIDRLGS
# Starred values were filed as active, the others as inactive; i = inactive; ? = inconclusive; / = no result shown; + = active, no number. Rule as the data show it, unless noted: active = inhibition above about 40%; inactive = the rest.
SMILES,Rpn11 inh,HNF4A DNA FP,Myeloid diff 2,TPT1 inh,Rpn11 confirm,MMP-2 inh,Thrombin inh
Cc1ccc(NC(=O)C(CC(C)C)NC(N)=O)cc1 (stereo not given),3.7,1.6,i,-2.4,/,/,/
COc1ccc(NC(=O)COc2ccccc2C(=O)NCC(c2ccccc2)N(C)C)cc1Cl (stereo not given),3.2,7.4,i,-1.9,/,/,/
Cc1nc(NC(=O)/C=C/c2ccccc2)sc1C(=O)Nc1ccccc1Cl,39.8*,-2.5,i,1.1,38.1,-40.7,-16.5
CCOC(=O)c1nnn2c1nc(Nc1cccc(C(F)(F)F)c1)c1ccccc12,63.9*,-3.4,i,-2.3,6.5,-8.3,0.5
CCN1CCN(c2cc(C)c3cc(NC(=S)N4CC(C)CC(C)C4)ccc3n2)CC1 (stereo not given),-0.2,2.9,i,/,/,/,/
O=C(Nc1nc2c(s1)CCCC2)c1ccc(Br)o1,89.7*,0.4,i,-3.6,-3.2,1.8,3.0
Cc1ccc(O)c(C(=O)c2cnn(C(=O)COc3ccc(Cl)cc3)c2)c1,76.8*,-1.3,i,1.2,0.8,-28.3,-10.6
CN1CCc2c(sc3c2C(=O)NC(c2ccccn2)N3)C1 (stereo not given),-39.0,-17.1,i,-10.2,/,/,/
CCOC(=O)CC(=O)CSc1nc(-c2cccnc2)ccc1C#N,41.2*,1.7,i,13.6,-5.0,-26.3,-10.2
COc1ccc2c(C)nc(Nc3nc(-c4ccccc4)cc(=O)[nH]3)nc2c1,44.9*,15.3,?,0.6,24.1,-22.6,-4.5
CC(C)=CCN1CCN(Cc2ccc(N3CCNC3=O)cc2)CC1CCO (stereo not given),-1.3,2.4,i,0.5,/,/,/
O=C(CN1CCN(c2ccccn2)CC1)NC1CCCC1,85.7*,5.7,i,-1.7,-1.7,-11.9,58.7*
O=C(c1cccn(Cc2ccc(Cl)c(Cl)c2)c1=O)N1CCOCC1,101.9*,70.2*,i,0.1,1.2,-15.6,-4.6
COc1ccccc1NC(=O)/C(C#N)=C/c1ccncc1,0.8,2.1,i,-0.5,/,/,/
O=C(N/N=C/c1ccco1)c1ccc(OCc2ccccc2)cc1,0.3,-1.7,i,-2.4,/,/,/
CCCN1C(=O)C2(SC(NC(C)=O)=NN2C(C)=O)c2cc(C)ccc21 (stereo not given),3.9,31.3,i,-2.3,/,/,/
CCc1ccc(O)c(N=Cc2cccc(C)c2O)c1,43.7*,19.2,i,2.5,43.5*,-21.5,17.8
CCOc1ccccc1NS(=O)(=O)c1cn(C)nc1C,32.4*,-46.7,i,-2.2,-10.6,-4.5,0.8
O=C(O)c1ccc(N=Nc2c(O)ccc3ncccc23)cc1,47.0*,-24.2,i,-17.3,-0.1,-10.5,-16.1
CNS(=O)(=O)c1ccc2nc(NC(=O)/C=C/c3ccco3)sc2c1,56.6*,16.0,i,8.3,4.0,-25.2,1.8
Cc1nn(CCCC(=O)NCc2ccco2)c(=O)c2nn(-c3ccccc3)c(C)c12,-4.8,1.9,i,-0.5,/,/,/
O=C(NCC1CCCO1)c1ccc2c(=O)n(CC3CCCO3)c(SCC(=O)N3CCCC3)nc2c1 (stereo not given),0.7,5.5,i,1.3,/,/,/
COc1ccc(C(CNC(=O)c2cc(S(=O)(=O)N3CCN(c4ccccc4)CC3)ccc2Cl)N(C)C)cc1 (stereo not given),4.8,-1.1,i,/,/,/,/
Cc1ccnc(NC(=O)Nc2ccc3c(c2)N(C)C(=O)CS3)c1,83.6*,13.9,i,3.6,18.9,-49.2,15.4
CCOC(=O)c1c(NC(=S)Nc2ccccc2)sc2c1CC(C)(C)SC2,41.9*,11.5,i,22.5,7.8,80.6*,-10.9
SMILES,Rpn11 inh,HNF4A DNA FP,Myeloid diff 2,TPT1 inh,Rpn11 confirm,MMP-2 inh,Thrombin inh
Cc1cc(C)c(C#N)c(SCc2ccc(F)cc2)n1,4.1,3.3,i,1.1,/,/,/
COc1ccccc1C(=O)Nc1nnc(SCC(=O)Nc2ccc3c(c2)oc2ccccc23)s1,63.4*,11.9,i,7.2,22.8,-24.4,-2.0
COC(=O)CSc1nc2sc3c(c2c(=O)n1-c1ccccc1)CCN(C)C3,1.9,4.9,i,5.9,/,/,/
COCCCN1C(=O)c2ccc(C(=O)N3CCN(c4ccccc4OC)CC3)cc2C1=O,-0.8,0.3,i,-3.8,/,/,/
O=C(Cn1cncn1)N/N=C/c1ccccc1O,1.3,2.9,i,-3.1,/,/,/
O=C(Nc1cccnc1)c1cccc(-c2cc3ccccc3oc2=O)c1,133.8*,8.8,i,-1.1,115.2*,14.2,14.5
O=[N+]([O-])c1ccc(N=Cc2sc3ccccc3c2O)cc1,61.5*,5.0,i,51.1*,-5.0,-62.9,-8.6
COc1ccccc1-n1c(SCC(=O)NC(C)(C)C)nc(O)cc1=O,2.1,0.9,i,-3.7,/,/,/
COC(=O)c1ccc(COc2ccc(/C=C(\C#N)c3nc4ccccc4[nH]3)cc2OC)o1,138.0*,25.6,?,3.5,126.8*,-150.0,90.2*
CCN(CC)Cc1c(C(=O)N/N=C/c2ccncc2)nnn1-c1nonc1N,+,50.0*,i,-3.8,-9.0,8.0,-3.8
COc1cc2c(C#N)c(N3CCCCC3)nc(N)c2c(N)n1,23.8,15.8,i,11.1,/,/,/
CCOC(=O)C1=C(c2ccccc2)NC(=S)NC1C (stereo not given),112.4*,3.0,i,-3.0,-14.3,-38.6,-25.8
CCc1cccc(CC)c1NC(=O)CN1CC(C)SC1=NC1CCCCC1 (stereo not given),60.7*,4.6,i,-18.3,-13.2,-7.1,-4.0
Cn1c(=O)c2c(nc(NCc3cccnc3)n2Cc2cccc(C(F)(F)F)c2)n(C)c1=O,-1.4,1.4,i,-1.0,/,/,/
CSc1ccc(S(=O)(=O)N2CCC(C(=O)Nc3ccccc3C(F)(F)F)CC2)cc1,35.0*,-47.0,i,-0.4,4.3,-13.3,1.5
CCc1ccc(C(=O)NNC(=O)CCc2nc3ccccc3c(=O)[nH]2)cc1,2.7,4.4,i,2.0,/,/,/
Cc1nnc(-c2cccc(Br)c2)c2cn(-c3ccccc3Cl)nc12,76.4*,32.5,i,-1.5,25.6,-7.5,25.8
COc1ccc2c(C)cc(SCC(=O)Nc3nsc(-c4ccc(C)cc4)n3)nc2c1,-0.6,-1.8,i,-3.0,/,/,/
O=C(N/N=C/c1cccc(OC(=O)c2ccco2)c1)c1ccc(F)cc1,-4.4,-0.2,i,-2.5,/,/,/
O=C(CC(NC(=O)c1ccccc1)c1ccccc1)Nc1cccc2ccccc12 (stereo not given),-5.7,-0.6,i,2.0,/,/,/
COc1cccc2cc(C(=O)NC(C)c3ccccc3)c(=O)oc12 (stereo not given),-9.7,4.0,i,0.6,/,/,/
Cc1nc(NC(=O)/C=C/c2ccccc2)sc1C(=O)Nc1ccc(Cl)cc1,2.5,-0.8,i,1.2,/,/,/
CC1Cc2nc(SCC(=O)NCc3ccccc3)n(Cc3ccccc3)c(=O)c2S1 (stereo not given),-4.6,0.4,i,-4.2,/,/,/

# Compound activity deposited in PubChem BioAssay by several laboratories.
